Assay outcomes: PubChem, National Center for Advancing Translational Sciences (NCATS)
VACV mCherry inh: qHTS for Stage-Specific Inhibitors of Vaccinia Orthopoxvirus: mCherry Reporter Primary qHTS; Vaccinia virus mCherry reporter infection, fluorescence; Potency, µM (doses to about 36.5 µM), for the others: at the top dose activity change, negative = inhibition, usual class: inhibitors; 310,000 tested, 0.63% active; AID 720579, 2013; calls by dose curve; tested in A549 cells; further: potency means the concentration at half of the fitted maximal effect; nearly all actives have a fitted effect of over 35% in size
HCMV inh: qHTS Assay for inhibitors of the human cytomegalovirus (HCMV); HFF cells, HCMV-luciferase reporter, 72 h; hits give low values; activity change, negative = inhibition, % at 57.5 µM; 410,000 tested, 4.5% active; AID 1259415, 2018; in the data active means activity change below about -60%; inconclusive means no clear call, values can overlap the other calls; inactive means above about -39%
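Steps: HFFs plated, 16 h 37C; compounds added; HCMV-luciferase added to MOI 1 PFU/cell; 72 h 37C; OneGlo reagent, 5 min room temperature; luminescence read, normalized to controls.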
Vaccinia Venus: qHTS for Stage-Specific Inhibitors of Vaccinia Orthopoxvirus: Venus Reporter Primary qHTS | Vaccinia virus Venus reporter expression, fluorescence | Potency, µM (series often up to 36.5 µM), for the others: top-dose activity change, negative = inhibition, hits mostly inhibitors | 330,000 tested, 0.46% active | AID 720580, 2013; calls by dose curve; tested in A549 cells; further: potency means the concentration at half of the fitted maximal effect; nearly all actives have a fitted effect of over 30% in size
FMDV antiviral: High Throughput Screening for Foot and Mouth Disease Virus Antivirals. FMDV antiviral cell-based qHTS. Potency, µM (titrated, usually from 57.9 µM), for inactives: at the top dose activity change, negative = inhibition, actives largely listed as inhibitors. 410,000 tested, 1.2% active; calls by dose curve; tested in HEK293T cells; further: read-out not given here; potency means the concentration at half of the fitted maximal effect; nearly all actives have a fitted effect of over 45% in size
HCV inhibitor: qHTS Assay for Inhibitors of Hepatitis C Virus (HCV) | AID 651820, 2012 | Potency, µM (titrated, usually from 41.8 µM), inactives show at the top dose activity change, negative = inhibition, hits mostly inhibitors | Huh7.5.1 HCVcc-Cre infection, luciferase reporter, 44 h | 340,000 tested, 3.4% active; active means well fitted inhibition curve with a large enough effect; inconclusive means small, poorly fitted or top-dose-only effect, or another doubt; inactive means no such curve, though single readings can be large or run the other way; further: potency means the concentration at half of the fitted maximal effect
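Luciferase read-out (15 sec integration) after a 15 min room-temperature substrate step quantifies HCVcc-Cre infection. Cells, 1,000 per well, had compound added 4 h post-plating, then virus at ~0.5 moi, and were cultured 44 h.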
The depositor's hits bear a star; i = inactive; ? = inconclusive; . = no result given; ! = a repeat was not active; [ ] = remark or other dose. An excerpt weighted towards active compounds, which were near 7.3% of everything screened. On the % scale 0 is the no-effect control and ±100 the full control effect.

SMILES	VACV mCherry inh	HCMV inh	Vaccinia Venus	FMDV antiviral	HCV inhibitor
COc1ccc2ncc(S(=O)(=O)c3ccccc3)c(N3CCN(c4ccccc4)CC3)c2c1	-29%	-68*	-16%	?	?
CCOc1ccc(NS(=O)(=O)c2c(C)nc3sc(C)c(C)n3c2=O)cc1	-19%	-11	-24%	-22%	.
O=C(Cn1nnc(N2CCCCC2)n1)NN=Cc1ccccc1O	.	-2	.	.	.
O=C(NC1CCCC1)C(c1c[nH]c2ccccc12)N(C(=O)Cn1nnc(-c2ccc(Cl)cc2)n1)c1ccccc1 (stereo unspecified)	.	-5	.	20%	-25%
Cc1ccc(NCc2cccn2-c2nnc(N3CCC(C(=O)NCc4ccc(OC(C)C)cc4)CC3)s2)cc1	?	-80*	?	?	.
COCCCN(C(C)=O)c1nc(-c2ccccc2)cs1	.	68	.	9%	13µM*
O=C(CN1CCCN(Cc2cccc(F)c2)S1(=O)=O)Nc1ccc2c(c1)OCCO2	-11%	-12	-6%	-13%	.
CC(C)c1ccc(CN2C(=O)C(n3ccc4ccccc43)c3cc(Cl)ccc32)cc1 (stereo unspecified)	.	-76*	.	.	.
O=C(c1ccc(S(=O)(=O)N2CCc3ccccc3C2)cc1)N1CCCCC1	.	-62*	.	-24%	?
O=C(Nc1ccc(Br)cn1)c1ccc(Cl)s1	-19%	74	-15%	2%	?
Cc1noc(C)c1S(=O)(=O)N(C)C[C@@H]1OCc2cnnn2CCCC(=O)N([C@@H](C)CO)C[C@@H]1C	.	-10	.	.	.
CCc1nnc(NC(=O)c2nc(S(C)(=O)=O)ncc2Cl)s1	1%	-12	8%	?	.
COc1ccc(CCn2cnn3c(=O)c4ccccc4nc3c2=O)cc1OC	.	-3	.	.	.
O=C(/C=C/c1ccccc1[N+](=O)[O-])N1CCCCC1	.	31	.	-14%	0%
CCC(C(=O)Nc1cc(OC)ccc1OC)n1c(C)c2cnn(-c3ccccc3)c(=O)c2c1C (stereo unspecified)	-14%	15	-2%	-16%	.
Nc1ccc(/C=C/c2nc3ccccc3s2)cc1	-10%	.	28%	.	.
C#C[C@]1(O)CC[C@H]2[C@@H]3CCC4=Cc5nc6nc7ccccc7n6cc5C[C@]4(C)[C@H]3CC[C@@]21C	i	-30	-6%	14µM*	?
CC(C)=CCC12Oc3cc(O)ccc3C1(O)Oc1cc(O)c([C@H]3C=C(C)CC(c4ccc(O)cc4O)[C@H]3C(=O)c3ccc(O)cc3O)c(O)c1C2=O (stereo partly specified)	-8%	.	-6%	-25%	13µM*
Cn1cccc/c1=N\c1cccc[n+]1C	.	-74*	.	-21%	3.5µM*
Cc1cc(/C=N/Nc2ncnc(N)c2[N+](=O)[O-])c(C)n1-c1ccccc1	?	-83*	-7%	3.5µM*	?
Cc1c(C(=O)NC2CCCC2)sc2ncnc(NCCN(C)C)c12	-7%	.	-4%	-5%	.
S=C(SCc1nc(-c2ccc(Cl)cc2)no1)N1CCSCC1	.	-17	.	.	.
COc1cc(C)c(CN2CCc3nnc(C(C)NC(=O)c4cc(F)ccc4F)n3CC2)cc1C (stereo unspecified)	-19%	.	-18%	-16%	.
CCN(CC)C(=O)Cn1c(=O)n(Cc2ccc(C(=O)NCc3ccc(C)cc3)cc2)c(=O)c2ccccc21	-3%	13	-5%	11%	.
COc1ccc(Nc2ncc(C(=O)N3CCC4(CC3)OCCO4)c3ccccc23)cc1	.	-76*	-23%	-14%	-6%
SMILES	VACV mCherry inh	HCMV inh	Vaccinia Venus	FMDV antiviral	HCV inhibitor
O=C(Nc1nc(-c2cccs2)cs1)c1ccc(S(=O)(=O)N2CCCCC2)cc1	?	-67*	?	16µM*	18µM*
Cc1c(Cl)cccc1-n1nnc(-c2nc(-c3ccc4c(c3)OCO4)no2)c1C	-14%	20	-21%	11%	.
CCOc1ccc2nc(N3CCCC(C(=O)NCCCN4C(C)CCCC4C)C3)sc2c1 (stereo unspecified)	i	50	-26%	35%	2.5µM*
C#CCn1c(=NC(=O)c2ccco2)sc2cccc(Cl)c21	-13%	0	-10%	1%	-3%
CCN(Cc1ccccc1)C(=O)CCNS(=O)(=O)c1ccc2c(c1)CC(C)N2C(C)=O (stereo unspecified)	-11%	-72*!	-6%	-5%	?
O=[N+]([O-])c1c(Nc2ccccc2)ccc2nonc12	i	19	-9%	-6%	12%
